These results are taken from ChEMBL document CHEMBL2218924, “A broad activity screen in support of a chemogenomic map for kinase signalling research and drug discovery” (Biochem J, 2013).

Assay [1] concerns the target BDNF/NT-3 growth factors receptor (Homo sapiens) (UniProt Q16620). The conditions noted are these: at 10 µM.
Assay [2] addresses T1, Tyrosine-protein kinase TXK (Homo sapiens) (UniProt P42681).
T1 sequence (whole entry): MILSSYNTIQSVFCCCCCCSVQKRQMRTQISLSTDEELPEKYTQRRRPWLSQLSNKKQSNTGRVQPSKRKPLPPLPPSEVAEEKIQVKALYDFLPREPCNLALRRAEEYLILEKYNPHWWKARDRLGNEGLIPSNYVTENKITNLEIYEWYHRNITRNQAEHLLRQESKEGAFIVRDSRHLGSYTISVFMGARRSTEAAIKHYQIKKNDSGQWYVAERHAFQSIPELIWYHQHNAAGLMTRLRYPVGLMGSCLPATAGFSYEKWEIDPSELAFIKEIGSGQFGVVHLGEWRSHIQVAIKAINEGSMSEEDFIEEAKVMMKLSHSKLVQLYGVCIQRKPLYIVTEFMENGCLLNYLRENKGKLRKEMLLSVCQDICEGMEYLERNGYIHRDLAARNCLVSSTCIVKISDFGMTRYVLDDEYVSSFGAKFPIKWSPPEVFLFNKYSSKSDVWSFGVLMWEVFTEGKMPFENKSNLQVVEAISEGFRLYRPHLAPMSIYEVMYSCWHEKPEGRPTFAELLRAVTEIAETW
The settings on record: at 1 µM.

Assay [3] concerns the target T1, Tyrosine-protein kinase TXK (Homo sapiens). The conditions noted are these: at 10 µM.
Assay [4] has as its target T2, Serine/threonine-protein kinase ULK2 (Homo sapiens) (UniProt Q8IYT8).
T2 sequence (whole entry): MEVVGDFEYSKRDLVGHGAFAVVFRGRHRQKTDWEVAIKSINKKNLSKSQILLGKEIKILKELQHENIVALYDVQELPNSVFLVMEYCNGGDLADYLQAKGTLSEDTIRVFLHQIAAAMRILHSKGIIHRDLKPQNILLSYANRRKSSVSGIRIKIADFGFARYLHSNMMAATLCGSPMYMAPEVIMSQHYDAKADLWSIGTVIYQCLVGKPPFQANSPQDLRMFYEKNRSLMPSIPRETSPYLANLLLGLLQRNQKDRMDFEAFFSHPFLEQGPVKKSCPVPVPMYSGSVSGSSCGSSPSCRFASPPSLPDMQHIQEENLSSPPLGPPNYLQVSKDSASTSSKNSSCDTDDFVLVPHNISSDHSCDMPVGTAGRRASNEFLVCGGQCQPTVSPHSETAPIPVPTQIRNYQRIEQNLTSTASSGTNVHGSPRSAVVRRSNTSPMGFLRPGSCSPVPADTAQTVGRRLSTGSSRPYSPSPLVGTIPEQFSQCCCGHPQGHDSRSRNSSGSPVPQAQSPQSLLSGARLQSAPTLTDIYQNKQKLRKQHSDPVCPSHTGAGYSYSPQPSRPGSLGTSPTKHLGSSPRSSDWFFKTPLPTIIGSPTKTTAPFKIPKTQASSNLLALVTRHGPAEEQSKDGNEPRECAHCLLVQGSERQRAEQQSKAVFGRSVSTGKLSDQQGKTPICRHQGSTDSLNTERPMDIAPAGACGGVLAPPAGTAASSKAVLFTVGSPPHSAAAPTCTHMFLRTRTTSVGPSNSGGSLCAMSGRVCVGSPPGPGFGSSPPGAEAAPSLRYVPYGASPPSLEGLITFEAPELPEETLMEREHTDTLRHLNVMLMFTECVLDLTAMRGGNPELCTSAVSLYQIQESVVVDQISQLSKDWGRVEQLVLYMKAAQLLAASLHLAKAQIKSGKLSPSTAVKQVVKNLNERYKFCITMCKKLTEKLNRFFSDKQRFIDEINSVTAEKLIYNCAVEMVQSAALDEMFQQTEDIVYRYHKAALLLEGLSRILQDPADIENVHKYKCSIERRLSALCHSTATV
The conditions noted are these: at 1 µM.

Assay [5] deals with T2, Serine/threonine-protein kinase ULK2 (Homo sapiens). The settings on record: at 10 µM.
In assay [6] the target is T3, Serine/threonine-protein kinase ULK3 (Homo sapiens) (UniProt Q6PHR2).
T3 sequence (whole entry): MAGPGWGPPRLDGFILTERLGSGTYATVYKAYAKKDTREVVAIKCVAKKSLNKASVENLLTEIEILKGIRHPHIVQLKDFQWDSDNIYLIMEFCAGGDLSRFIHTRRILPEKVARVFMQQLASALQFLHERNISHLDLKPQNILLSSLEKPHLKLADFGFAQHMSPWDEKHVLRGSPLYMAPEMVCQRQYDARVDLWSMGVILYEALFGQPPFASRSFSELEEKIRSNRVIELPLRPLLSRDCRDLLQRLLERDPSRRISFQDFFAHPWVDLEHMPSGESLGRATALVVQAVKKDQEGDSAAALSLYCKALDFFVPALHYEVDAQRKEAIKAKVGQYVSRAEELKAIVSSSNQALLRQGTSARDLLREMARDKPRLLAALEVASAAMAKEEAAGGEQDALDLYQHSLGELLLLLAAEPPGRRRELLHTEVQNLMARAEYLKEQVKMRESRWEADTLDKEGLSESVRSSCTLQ
The conditions noted are these: at 1 µM.

Assay [7] has as its target T3, Serine/threonine-protein kinase ULK3 (Homo sapiens). The settings on record: at 10 µM.
Assay [8] deals with Serine/threonine-protein kinase VRK2 (Homo sapiens) (UniProt Q86Y07). The settings on record: at 1 µM.
The target is the same in assay [9]. The settings on record: at 10 µM.
Assay [10] concerns the target Serine/threonine-protein kinase WNK2 (Homo sapiens) (UniProt Q9Y3S1). The conditions noted are these: at 1 µM.
Assay [11] shares this target. The settings on record: at 10 µM.
Assay [12] has as its target Serine/threonine-protein kinase WNK3 (Homo sapiens) (UniProt Q9BYP7). The conditions noted are these: at 1 µM.
Assay [13] has the same target. The settings on record: at 10 µM.
The target of assay [14] is Tyrosine-protein kinase Yes (Homo sapiens) (UniProt P07947). The settings on record: at 1 µM.
Assay [15] has the same target. The settings on record: at 10 µM.
Assay [16] addresses T4, Tyrosine-protein kinase ZAP-70 (Homo sapiens) (UniProt P43403).
T4 sequence (whole entry): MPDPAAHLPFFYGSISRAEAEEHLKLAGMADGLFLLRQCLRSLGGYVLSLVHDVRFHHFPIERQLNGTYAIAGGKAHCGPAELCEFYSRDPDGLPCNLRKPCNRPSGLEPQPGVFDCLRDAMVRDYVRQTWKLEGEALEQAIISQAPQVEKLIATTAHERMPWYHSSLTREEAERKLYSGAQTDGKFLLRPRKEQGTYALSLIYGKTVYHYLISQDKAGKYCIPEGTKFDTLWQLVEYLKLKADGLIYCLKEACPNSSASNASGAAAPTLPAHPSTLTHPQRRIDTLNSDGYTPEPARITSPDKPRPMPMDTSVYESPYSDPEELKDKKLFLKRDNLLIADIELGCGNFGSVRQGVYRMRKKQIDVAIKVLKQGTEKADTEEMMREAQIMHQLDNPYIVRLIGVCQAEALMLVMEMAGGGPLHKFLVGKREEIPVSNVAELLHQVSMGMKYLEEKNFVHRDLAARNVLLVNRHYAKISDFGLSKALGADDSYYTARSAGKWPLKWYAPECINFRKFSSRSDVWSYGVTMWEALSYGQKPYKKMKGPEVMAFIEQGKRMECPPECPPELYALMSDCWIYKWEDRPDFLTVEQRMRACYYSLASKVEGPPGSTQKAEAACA
The settings on record: at 1 µM.

Assay [17] has as its target Death-associated protein kinase 3 (Homo sapiens) (UniProt O43293). The settings on record: at 1 µM.
Assay [18] shares this target. The conditions noted are these: at 10 µM.
Assay [19] deals with RAF proto-oncogene serine/threonine-protein kinase (Homo sapiens) (UniProt P04049). The conditions noted are these: at 1 µM.
Assay [20] has the same target. The settings on record: at 10 µM.

The residual activity is the signal under treatment as a percentage of the control signal.

Serine/threonine-protein kinase WNK2 (Homo sapiens), sequence (Q9Y3S1 whole entry): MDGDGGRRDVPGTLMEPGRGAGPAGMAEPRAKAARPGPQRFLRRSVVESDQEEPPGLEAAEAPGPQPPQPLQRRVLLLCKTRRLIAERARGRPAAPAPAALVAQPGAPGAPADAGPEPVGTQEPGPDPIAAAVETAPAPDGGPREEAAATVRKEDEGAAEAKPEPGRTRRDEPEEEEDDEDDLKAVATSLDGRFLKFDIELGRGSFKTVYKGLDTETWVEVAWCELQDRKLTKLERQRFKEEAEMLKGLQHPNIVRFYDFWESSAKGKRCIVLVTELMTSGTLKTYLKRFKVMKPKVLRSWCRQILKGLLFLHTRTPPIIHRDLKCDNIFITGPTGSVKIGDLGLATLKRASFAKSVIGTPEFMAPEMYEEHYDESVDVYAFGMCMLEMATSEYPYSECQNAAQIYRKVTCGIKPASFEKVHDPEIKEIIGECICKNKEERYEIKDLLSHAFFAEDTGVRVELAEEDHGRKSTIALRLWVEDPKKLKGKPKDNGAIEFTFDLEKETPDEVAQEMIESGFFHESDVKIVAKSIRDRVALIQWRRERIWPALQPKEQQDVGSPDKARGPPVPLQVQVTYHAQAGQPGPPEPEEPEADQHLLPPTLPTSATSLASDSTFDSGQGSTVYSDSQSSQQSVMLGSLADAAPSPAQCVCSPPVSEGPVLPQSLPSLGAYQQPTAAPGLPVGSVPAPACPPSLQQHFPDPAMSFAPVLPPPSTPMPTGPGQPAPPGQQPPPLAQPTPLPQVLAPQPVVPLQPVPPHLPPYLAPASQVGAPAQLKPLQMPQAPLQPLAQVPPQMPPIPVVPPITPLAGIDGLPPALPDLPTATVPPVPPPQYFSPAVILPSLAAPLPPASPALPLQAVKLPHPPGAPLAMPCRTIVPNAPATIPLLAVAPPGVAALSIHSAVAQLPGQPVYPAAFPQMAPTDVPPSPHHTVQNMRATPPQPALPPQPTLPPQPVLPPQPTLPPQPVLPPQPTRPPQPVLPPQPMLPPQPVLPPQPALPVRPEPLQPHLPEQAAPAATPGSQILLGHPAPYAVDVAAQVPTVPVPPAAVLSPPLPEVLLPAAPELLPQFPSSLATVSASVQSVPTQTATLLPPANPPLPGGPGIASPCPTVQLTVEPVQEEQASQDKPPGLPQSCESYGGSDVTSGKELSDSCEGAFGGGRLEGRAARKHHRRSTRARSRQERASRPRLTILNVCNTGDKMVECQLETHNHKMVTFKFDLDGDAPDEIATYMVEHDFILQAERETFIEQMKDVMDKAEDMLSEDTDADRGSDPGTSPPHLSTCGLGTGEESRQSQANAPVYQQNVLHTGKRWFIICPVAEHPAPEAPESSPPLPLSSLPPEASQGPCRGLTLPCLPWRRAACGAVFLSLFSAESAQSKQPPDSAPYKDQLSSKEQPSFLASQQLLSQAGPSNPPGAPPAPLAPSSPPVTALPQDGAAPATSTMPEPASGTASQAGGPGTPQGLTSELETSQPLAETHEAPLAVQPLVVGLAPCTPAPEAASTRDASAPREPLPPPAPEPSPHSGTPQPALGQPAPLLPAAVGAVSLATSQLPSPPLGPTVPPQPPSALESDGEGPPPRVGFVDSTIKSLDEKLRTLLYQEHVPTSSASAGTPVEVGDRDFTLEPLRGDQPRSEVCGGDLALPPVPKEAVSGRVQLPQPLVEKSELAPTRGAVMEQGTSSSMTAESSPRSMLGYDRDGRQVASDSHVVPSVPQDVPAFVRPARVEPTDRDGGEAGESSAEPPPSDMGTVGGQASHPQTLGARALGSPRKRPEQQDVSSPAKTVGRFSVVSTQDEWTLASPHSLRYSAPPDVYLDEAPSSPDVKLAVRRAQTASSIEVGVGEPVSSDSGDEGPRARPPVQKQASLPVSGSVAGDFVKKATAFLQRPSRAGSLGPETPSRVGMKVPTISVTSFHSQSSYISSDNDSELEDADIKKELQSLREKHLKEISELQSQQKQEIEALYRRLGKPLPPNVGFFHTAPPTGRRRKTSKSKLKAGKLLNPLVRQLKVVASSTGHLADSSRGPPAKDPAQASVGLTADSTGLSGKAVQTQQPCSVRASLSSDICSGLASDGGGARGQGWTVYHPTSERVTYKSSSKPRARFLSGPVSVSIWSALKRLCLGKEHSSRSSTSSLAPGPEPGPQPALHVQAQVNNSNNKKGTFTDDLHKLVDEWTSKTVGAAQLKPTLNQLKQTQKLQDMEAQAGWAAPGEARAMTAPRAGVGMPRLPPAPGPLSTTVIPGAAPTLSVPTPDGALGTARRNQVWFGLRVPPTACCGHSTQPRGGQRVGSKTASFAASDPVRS
Serine/threonine-protein kinase VRK2 (Homo sapiens), sequence (Q86Y07 whole entry): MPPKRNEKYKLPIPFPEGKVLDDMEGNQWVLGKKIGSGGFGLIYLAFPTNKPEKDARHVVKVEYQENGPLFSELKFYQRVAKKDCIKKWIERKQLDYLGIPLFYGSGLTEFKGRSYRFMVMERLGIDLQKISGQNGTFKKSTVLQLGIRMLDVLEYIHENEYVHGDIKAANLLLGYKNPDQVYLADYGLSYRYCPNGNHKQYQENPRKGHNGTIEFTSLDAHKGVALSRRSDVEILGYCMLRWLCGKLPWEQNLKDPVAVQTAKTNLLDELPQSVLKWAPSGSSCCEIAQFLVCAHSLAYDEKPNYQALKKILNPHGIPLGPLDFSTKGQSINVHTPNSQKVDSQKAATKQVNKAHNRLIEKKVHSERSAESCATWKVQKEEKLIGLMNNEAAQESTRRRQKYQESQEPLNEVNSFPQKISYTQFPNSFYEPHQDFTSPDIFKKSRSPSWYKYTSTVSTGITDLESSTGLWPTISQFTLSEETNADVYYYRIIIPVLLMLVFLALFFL
BDNF/NT-3 growth factors receptor (Homo sapiens), sequence (Q16620 32-822 limits assumed): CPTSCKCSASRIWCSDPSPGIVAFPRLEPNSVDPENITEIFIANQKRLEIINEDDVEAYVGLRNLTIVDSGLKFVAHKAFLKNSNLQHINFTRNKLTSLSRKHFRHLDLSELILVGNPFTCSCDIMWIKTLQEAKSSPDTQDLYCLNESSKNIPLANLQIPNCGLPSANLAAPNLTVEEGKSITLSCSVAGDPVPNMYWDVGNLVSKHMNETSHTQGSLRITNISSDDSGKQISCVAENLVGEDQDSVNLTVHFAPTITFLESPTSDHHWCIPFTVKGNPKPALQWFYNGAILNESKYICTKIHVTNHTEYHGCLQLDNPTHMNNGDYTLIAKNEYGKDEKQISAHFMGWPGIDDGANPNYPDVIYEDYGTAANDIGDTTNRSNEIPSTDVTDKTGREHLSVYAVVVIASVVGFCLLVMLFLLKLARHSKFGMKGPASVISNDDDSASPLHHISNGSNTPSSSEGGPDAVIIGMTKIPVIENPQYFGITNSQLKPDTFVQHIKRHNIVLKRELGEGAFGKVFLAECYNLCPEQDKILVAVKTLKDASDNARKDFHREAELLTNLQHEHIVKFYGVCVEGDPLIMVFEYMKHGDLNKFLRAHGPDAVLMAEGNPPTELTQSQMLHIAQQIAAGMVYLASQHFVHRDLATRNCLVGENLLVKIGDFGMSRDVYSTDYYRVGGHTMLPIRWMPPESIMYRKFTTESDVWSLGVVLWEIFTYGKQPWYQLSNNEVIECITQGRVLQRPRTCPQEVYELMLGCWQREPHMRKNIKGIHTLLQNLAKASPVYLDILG
Death-associated protein kinase 3 (Homo sapiens), sequence (O43293 whole entry, looked up): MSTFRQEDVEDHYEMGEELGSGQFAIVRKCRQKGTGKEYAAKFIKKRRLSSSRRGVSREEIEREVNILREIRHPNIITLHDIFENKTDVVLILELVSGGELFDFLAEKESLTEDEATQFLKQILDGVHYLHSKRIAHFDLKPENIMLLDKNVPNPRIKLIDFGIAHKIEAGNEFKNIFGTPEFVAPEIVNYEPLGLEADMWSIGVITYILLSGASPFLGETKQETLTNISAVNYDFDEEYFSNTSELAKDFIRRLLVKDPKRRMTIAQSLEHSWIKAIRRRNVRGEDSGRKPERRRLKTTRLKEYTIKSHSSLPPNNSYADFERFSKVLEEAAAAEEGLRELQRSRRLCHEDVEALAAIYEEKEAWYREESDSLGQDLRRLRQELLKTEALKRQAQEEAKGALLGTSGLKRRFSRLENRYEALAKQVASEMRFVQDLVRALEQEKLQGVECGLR
RAF proto-oncogene serine/threonine-protein kinase (Homo sapiens), sequence (P04049 whole entry): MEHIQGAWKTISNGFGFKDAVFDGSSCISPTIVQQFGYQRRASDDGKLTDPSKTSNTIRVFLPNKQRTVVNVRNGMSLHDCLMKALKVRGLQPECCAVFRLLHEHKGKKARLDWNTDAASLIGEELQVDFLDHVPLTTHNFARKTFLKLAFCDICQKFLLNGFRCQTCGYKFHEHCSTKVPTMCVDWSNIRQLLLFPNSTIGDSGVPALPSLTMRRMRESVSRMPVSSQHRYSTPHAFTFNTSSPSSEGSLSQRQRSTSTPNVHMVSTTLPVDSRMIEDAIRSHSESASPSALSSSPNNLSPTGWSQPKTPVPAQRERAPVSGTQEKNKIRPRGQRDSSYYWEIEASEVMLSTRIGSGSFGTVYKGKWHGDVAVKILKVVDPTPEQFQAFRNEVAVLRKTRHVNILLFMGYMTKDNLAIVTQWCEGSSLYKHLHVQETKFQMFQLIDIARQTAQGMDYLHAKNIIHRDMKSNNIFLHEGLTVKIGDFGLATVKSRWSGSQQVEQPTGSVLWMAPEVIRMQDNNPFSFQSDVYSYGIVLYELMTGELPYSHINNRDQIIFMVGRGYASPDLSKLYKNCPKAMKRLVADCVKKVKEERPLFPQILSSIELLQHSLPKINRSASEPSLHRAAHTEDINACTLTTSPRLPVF

For the compound `Cn1cc(/C=C2\C(=O)Nc3ccc(S(N)(=O)=O)cc32)c2ccccc21`, the residual activity in assay [1] was -12%; in [2] it was 75%; in assay [3], 47%; in assay [4] it was 43%; in [5] it was 24%; in assay [6], 19%. Besides, the residual activity in [7] was 4%; in assay [8] it was 114% (inactive); in assay [9], 93%; in assay [10], 111% (inactive); in assay [11] it was 85%; in assay [12], 97% (inactive). The residual activity in [13] was 75%; in assay [14], 8%; in assay [15] it was 2%; in assay [16], 107%; in [17], 106%; in [18], 90%. In addition, the residual activity in assay [19] is 91%; in [20] it was 100%.

As to `CC#CC(=O)Nc1cc2c(Nc3ccc(F)c(Cl)c3)ncnc2cn1`, the residual activity in [1] came out at 103%; in assay [2], 52%; in assay [3] it was 14%; in assay [4] it was 99%; in [5], 97%; in [6], 116%. Moreover, the residual activity in assay [7] is 97%; in assay [8], 97% (inactive); in assay [9], 92%; in assay [10] it was 103% (inactive); in assay [11] it was 84%; in assay [12] it was 102% (inactive). The residual activity came out at 79% in assay [13]; 101% in assay [14]; 90% in assay [15]; 103% in assay [16]; 90% in assay [17]; 100% in [18]. In addition, the figures for the residual activity in [19] and in assay [20] were 82% and 92%, respectively.

Turning to `CC(=O)O/N=C1\C(=C2\C(=O)Nc3cc(Br)ccc32)Nc2ccccc21`, the residual activity in assay [1] was found to be 1%; in assay [2], 74%; in assay [3] it was 19%; in assay [4], 93%; in assay [5], 101%; in assay [6], 95%. Also, the residual activity in assay [7] was 66%; in assay [8], 99% (inactive); in assay [9], 97%; in assay [10], 104% (inactive); in assay [11], 92%; in assay [12] it was 101% (inactive). The residual activity in assay [13] came to 94%; in [14], 42%; in assay [15] it was 4%; in [16], 106%; in assay [17], 99%; in [18], 71%. The values for the residual activity in [19] and in assay [20] were 80% and 75%, respectively.

Turning to `Oc1c2ccccc2c2c3c(cccc13)N=N2`, the residual activity in assay [1] was 5%; in assay [2], 58%; in assay [3], 23%; in assay [4] it was 90%; in assay [5], 45%; in [6] it was 73%. The residual activity was 43% in assay [7]; 78% (inactive) in [8]; 36% in [9]; 79% (inactive) in assay [10]; 77% in [11]; 87% (inactive) in [12]. For the same compound, the residual activity came to 77% in [13]; 98% in assay [14]; 51% in assay [15]; 94% in [16]; 87% in [17]; 45% in assay [18]. Further, the residual activity turned out to be 69% in [19] and 61% in [20].

For `CCN(CC)CCCCN1c2ccccc2Oc2ccc(Cl)cc21`, the residual activity amounted to 87% in assay [1]; 99% in [2]; 81% in assay [3]; 116% in assay [4]; 96% in [5]; 111% in [6]. In addition, the residual activity was 98% in assay [7]; 126% (inactive) in assay [8]; 99% in assay [9]; 122% (inactive) in [10]; 89% in assay [11]; 126% (inactive) in assay [12]. Besides, the residual activity in assay [13] amounted to 104%; in assay [14] it was 106%; in assay [15] it was 94%; in [16] it was 113%; in assay [17], 99%; in assay [18], 109%. In addition, the residual activity in [19] came to 93%; in assay [20], 100%.

As to `CCC(=O)Nc1ccc2ncnc(Nc3cccc(Br)c3)c2c1`, the residual activity in assay [1] amounted to 119%; in assay [2], 108%; in assay [3] it was 78%; in assay [4], 106%; in [5], 100%; in assay [6] it was 107%. Moreover, the residual activity in [7] was 89%; in assay [8] it was 106% (inactive); in [9] it was 86%; in assay [10], 99% (inactive); in assay [11], 80%; in assay [12], 95% (inactive). Moreover, the residual activity is 80% in assay [13]; 85% in assay [14]; 50% in assay [15]; 86% in [16]; 75% in [17]; 100% in assay [18]. For the same compound, the residual activity was found to be 77% in assay [19] and 90% in [20].
